Experimental data taken from the supplement of paper PMC11732987, “Enantioselective OTUD7B fragment discovery through chemoproteomics screening and high-throughput optimisation” (Communications Chemistry, 2025).

How the values were obtained:
Assay in all cases: log2 ratio of Biotin-Ahx-Ub-VS probe labelling (fragment/DMSO); higher = less target engagement (more negative = stronger competition), active = hit call of the paper (q ≤ 0.05, log2 ratio ≤ -1)
Details in all cases: compound concentration: 200 uM; treatment time: 3 h
USP19 = target: T1, USP19 (UniProt O94966)
T1 sequence (whole entry): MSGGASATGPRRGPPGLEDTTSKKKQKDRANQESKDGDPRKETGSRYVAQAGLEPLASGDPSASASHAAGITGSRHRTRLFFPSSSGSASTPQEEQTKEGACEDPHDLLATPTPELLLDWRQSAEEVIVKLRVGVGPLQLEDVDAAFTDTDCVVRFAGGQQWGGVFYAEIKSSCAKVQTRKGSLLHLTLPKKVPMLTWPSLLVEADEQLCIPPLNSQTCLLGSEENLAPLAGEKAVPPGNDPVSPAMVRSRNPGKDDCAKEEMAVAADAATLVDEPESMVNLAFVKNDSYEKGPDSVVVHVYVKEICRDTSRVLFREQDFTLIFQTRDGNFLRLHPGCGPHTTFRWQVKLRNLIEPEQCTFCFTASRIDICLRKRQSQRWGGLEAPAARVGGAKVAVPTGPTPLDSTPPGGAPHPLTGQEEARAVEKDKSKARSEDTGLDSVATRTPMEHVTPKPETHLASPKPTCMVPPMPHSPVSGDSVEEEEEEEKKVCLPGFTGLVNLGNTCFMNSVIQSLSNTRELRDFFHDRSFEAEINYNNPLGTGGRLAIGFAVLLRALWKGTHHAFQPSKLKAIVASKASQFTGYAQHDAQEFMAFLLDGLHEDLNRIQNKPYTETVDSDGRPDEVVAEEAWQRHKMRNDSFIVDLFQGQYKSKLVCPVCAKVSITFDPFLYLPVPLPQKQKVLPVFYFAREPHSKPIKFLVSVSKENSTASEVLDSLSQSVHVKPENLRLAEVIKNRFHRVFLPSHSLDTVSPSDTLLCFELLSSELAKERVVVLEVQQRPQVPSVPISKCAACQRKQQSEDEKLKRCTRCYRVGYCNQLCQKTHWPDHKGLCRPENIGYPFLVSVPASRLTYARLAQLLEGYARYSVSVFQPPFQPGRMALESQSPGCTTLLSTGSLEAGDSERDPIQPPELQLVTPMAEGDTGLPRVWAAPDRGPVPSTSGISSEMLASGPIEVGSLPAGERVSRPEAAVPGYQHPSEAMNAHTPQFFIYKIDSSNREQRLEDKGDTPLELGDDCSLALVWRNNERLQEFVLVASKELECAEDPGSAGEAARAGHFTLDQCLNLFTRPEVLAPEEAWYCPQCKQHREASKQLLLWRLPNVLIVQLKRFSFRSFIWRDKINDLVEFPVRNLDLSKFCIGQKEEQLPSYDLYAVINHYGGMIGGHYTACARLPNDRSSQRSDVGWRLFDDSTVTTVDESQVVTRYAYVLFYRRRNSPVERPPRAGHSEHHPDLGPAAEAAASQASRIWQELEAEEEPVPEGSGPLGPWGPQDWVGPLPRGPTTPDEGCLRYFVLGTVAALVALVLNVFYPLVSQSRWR
In short: (§1)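 The table lists average log2 ratios of fragment over vehicle, from an unpaired t-test on global-median-normalised Spectronaut label-free quantities. Proteins with ≥2 unique peptides were used. Samples were HEK293T lysate (495 µg) treated in triplicate with fragment at 200 µM or vehicle for 3 h, then with Biotin-Ahx-Ub-VS (0.5 µM final) for 1 h, with labelled DUBs NeutrAvidin-enriched and run by diaPASEF LC-MS/MS.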

USP22 = target: T2, USP22 (UniProt Q9UPT9)
T2 sequence (whole entry): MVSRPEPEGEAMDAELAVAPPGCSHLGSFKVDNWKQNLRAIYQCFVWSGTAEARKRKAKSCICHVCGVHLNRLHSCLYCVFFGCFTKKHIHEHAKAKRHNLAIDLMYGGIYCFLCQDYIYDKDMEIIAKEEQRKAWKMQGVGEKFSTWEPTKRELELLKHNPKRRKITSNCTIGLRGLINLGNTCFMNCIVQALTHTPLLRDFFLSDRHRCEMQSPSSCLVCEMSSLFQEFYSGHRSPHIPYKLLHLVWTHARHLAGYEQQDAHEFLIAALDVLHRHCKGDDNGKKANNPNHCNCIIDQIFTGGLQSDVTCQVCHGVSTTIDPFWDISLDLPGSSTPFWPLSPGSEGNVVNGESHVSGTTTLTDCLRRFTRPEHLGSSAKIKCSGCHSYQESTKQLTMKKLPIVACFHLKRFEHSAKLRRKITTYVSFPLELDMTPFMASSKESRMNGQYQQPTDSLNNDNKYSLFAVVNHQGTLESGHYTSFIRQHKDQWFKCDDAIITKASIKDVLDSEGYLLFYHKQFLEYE
In short: as §1

USP24 = USP24 (UniProt Q9UPU5)
Sequence of USP24 (Q9UPU5 whole entry): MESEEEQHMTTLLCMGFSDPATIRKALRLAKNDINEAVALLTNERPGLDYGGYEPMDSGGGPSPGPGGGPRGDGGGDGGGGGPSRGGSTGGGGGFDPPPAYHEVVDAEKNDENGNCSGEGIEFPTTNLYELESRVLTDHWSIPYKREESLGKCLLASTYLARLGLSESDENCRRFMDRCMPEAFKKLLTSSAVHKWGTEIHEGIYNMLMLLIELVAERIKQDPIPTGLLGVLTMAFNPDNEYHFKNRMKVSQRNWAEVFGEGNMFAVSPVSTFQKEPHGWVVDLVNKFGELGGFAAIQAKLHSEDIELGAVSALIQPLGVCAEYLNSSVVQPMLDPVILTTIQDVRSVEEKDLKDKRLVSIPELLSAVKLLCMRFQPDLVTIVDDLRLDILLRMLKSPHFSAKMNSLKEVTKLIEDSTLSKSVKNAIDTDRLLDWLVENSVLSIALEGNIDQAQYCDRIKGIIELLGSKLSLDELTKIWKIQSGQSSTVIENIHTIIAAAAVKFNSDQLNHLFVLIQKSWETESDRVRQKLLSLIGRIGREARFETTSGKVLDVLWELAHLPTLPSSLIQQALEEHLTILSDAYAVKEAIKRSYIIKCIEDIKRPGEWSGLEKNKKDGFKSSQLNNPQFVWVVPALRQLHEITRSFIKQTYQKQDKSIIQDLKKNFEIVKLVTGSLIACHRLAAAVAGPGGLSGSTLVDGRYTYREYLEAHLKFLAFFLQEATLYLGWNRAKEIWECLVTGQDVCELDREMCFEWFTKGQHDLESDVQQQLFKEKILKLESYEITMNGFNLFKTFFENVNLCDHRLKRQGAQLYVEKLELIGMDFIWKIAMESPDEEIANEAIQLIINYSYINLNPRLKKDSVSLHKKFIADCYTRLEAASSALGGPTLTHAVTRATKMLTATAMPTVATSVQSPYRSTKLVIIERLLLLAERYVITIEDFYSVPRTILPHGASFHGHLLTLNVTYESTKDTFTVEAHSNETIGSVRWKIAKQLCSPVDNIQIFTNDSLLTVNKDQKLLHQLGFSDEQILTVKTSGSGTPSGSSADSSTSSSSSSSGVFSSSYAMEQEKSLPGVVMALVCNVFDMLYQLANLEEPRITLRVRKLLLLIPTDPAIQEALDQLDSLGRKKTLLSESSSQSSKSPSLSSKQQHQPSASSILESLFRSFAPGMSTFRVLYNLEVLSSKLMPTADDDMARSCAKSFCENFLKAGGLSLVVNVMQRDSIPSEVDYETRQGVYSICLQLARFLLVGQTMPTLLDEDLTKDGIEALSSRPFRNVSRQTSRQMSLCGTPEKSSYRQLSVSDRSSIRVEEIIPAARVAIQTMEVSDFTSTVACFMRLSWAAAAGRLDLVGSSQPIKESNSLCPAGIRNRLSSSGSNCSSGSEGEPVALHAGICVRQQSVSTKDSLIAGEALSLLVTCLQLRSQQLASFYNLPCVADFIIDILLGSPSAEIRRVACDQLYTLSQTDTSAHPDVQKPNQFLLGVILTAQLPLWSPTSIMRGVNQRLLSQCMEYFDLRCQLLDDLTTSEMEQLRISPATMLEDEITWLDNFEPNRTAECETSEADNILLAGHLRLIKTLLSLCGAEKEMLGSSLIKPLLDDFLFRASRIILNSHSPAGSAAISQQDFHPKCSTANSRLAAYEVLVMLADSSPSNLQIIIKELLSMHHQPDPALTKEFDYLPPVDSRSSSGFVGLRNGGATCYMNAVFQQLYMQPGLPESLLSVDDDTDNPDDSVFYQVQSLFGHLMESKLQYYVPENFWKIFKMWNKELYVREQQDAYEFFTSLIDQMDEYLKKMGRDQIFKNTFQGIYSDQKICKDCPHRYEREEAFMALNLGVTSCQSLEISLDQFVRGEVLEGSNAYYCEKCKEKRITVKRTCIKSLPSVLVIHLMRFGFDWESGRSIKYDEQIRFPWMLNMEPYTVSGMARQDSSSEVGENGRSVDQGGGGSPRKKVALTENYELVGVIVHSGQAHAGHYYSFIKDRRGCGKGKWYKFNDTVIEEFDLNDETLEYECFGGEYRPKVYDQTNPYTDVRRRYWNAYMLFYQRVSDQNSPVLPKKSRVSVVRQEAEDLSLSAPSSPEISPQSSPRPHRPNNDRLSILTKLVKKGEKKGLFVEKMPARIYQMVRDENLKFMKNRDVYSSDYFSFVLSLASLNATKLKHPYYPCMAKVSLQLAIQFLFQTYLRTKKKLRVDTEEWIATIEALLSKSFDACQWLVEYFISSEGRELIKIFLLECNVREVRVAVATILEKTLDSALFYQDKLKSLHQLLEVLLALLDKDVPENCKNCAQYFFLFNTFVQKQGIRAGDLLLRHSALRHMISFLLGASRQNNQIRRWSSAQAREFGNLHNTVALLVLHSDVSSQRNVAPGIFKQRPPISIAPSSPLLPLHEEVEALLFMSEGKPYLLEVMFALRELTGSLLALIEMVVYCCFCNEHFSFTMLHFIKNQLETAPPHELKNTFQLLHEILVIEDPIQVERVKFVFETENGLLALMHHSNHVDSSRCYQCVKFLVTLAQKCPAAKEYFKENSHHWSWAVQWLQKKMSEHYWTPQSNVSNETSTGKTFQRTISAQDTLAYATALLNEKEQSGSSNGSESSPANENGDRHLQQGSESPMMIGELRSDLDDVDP
In short: as §1

USP25 = target: T3, USP25 (UniProt Q9UHP3)
T3 sequence (whole entry): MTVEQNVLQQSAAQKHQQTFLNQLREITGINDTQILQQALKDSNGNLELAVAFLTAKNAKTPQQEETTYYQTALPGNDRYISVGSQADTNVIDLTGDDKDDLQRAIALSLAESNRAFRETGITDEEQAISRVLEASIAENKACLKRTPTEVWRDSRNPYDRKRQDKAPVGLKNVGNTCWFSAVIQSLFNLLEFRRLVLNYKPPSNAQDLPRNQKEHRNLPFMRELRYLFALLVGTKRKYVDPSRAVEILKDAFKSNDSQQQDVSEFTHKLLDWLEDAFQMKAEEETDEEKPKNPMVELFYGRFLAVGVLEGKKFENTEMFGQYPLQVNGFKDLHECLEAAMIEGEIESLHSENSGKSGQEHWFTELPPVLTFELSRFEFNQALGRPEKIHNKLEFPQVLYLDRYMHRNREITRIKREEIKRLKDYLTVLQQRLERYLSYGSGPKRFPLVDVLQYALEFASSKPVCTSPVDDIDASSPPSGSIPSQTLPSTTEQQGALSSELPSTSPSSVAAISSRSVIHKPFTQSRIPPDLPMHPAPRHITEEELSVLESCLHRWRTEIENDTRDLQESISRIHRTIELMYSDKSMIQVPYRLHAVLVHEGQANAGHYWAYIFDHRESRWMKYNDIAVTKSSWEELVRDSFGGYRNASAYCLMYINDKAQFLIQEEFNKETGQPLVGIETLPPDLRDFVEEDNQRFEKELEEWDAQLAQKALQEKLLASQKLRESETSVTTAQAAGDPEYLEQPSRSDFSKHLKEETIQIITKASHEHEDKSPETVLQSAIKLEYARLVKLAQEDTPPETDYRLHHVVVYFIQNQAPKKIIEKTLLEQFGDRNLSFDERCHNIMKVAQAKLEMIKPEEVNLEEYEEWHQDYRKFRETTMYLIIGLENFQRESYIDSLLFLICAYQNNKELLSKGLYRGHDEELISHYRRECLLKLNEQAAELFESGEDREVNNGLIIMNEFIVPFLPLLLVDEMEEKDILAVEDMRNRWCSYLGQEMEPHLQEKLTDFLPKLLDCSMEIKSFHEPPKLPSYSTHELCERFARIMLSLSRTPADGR
In short: as §1

USP28 = target: T4, USP28 (UniProt Q96RU2)
T4 sequence (whole entry): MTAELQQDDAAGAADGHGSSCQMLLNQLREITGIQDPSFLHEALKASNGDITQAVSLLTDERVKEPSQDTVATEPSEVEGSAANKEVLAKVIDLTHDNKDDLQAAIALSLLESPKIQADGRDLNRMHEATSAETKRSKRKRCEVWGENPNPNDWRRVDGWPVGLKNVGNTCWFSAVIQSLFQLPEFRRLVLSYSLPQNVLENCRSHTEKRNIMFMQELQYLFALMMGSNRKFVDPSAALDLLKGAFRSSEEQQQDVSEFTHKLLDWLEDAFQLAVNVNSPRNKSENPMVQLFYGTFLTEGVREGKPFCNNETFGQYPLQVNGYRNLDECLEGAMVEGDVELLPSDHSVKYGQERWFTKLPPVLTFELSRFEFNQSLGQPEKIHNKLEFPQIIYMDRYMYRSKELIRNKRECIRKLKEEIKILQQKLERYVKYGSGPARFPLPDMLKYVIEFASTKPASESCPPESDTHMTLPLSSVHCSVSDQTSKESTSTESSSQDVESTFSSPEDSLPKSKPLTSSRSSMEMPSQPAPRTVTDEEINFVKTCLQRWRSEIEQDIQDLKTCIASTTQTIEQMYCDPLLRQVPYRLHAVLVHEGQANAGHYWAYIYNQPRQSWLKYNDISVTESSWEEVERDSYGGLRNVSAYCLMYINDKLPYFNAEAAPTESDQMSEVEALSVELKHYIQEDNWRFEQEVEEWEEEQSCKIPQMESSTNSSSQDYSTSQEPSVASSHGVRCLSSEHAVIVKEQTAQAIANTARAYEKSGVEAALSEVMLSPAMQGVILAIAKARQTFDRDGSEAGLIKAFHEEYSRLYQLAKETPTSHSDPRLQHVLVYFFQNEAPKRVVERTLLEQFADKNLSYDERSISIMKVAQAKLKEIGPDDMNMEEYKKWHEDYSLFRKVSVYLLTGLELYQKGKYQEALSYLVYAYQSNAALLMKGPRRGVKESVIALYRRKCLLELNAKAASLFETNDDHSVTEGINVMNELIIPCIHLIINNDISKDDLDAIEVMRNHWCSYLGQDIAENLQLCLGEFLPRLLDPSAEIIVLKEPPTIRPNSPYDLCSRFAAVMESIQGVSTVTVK
In short: as §1

Measured: log2 ratio of Biotin-Ahx-Ub-VS probe labelling

O=C(CCl)N1CCC(c2nc3ccccc3o2)CC1
inactive: USP19 -0.537 | USP22 -0.0192 | USP24 -0.503 | USP25 -0.466 | USP28 -0.736
